Assay results from PubChem BioAssay (NCI).
This is part of a sample that, as a whole, favours compounds with a hit. Of some 79,000 tested, about 15% had one in any assay. Unmarked numbers belong to inactive results. Calls of active or inactive are those of the source. Rule as the data show it: active = growth inhibition above about 70%; inactive = the rest.

How the values were obtained:
[1] = NCI Yeast Anticancer Drug Screen. Data for the rad50 strain (AID 155);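 also: 0% = growth of vehicle-only cultures of the same strain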; details: S. cerevisiae rad50 strain growth inhibition, hits give high values
How it was run: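 Compounds were tested on a yeast strain with an engineered DNA damage repair alteration; the reported value is growth inhibition normalised to vehicle treatment.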

[2] = NCI Yeast Anticancer Drug Screen. Data for the mec2-1 strain (AID 157); details: S. cerevisiae mec2-1 strain, hits give high values
How it was run: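 Cells of the genetically defined mec2-1 yeast strain are incubated with test compound. Inhibition of growth is calculated against vehicle-treated controls.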

[3] = NCI Yeast Anticancer Drug Screen. Data for the sgs1 mgt1 strain (AID 161);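 also: 0% = growth of cultures given vehicle only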; details: S. cerevisiae sgs1 mgt1 strain, hits give high values
How it was run: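 Genetically altered yeast, compound exposure, growth inhibition relative to vehicle.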

[4] = NCI Yeast Anticancer Drug Screen. Data for the cln2 rad14 strain (AID 165);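 also: 0% = growth equal to vehicle treated cultures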; details: S. cerevisiae cln2 rad14 strain, hits give high values
How it was run: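 The screen exposed genetically defined yeast (cln2 rad14) to test compounds and scored growth inhibition relative to vehicle-treated controls.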

[5] = NCI Yeast Anticancer Drug Screen. Data for the bub3 strain (AID 167); details: S. cerevisiae bub3 mutant strain, hits give high values
How it was run: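 Growth of a checkpoint-deficient yeast mutant is measured after compound exposure. Values represent inhibition relative to vehicle.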

[6] = NCI Yeast Anticancer Drug Screen. Data for the mlh1 rad18 strain (AID 175); details: S. cerevisiae mlh1 rad18 strain growth inhibition, hits give high values
How it was run: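 Compound-treated yeast growth, normalised to vehicle controls. Strain bears defined DNA repair mutations.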

[7] = at 5.0 µM (retest, dose inferred, filed as 0.5)
[8] = at 50.0 µM (retest, dose inferred, filed as 5.0)

| Compound | growth inhibition [1, 7] | growth inhibition [1, 8] | growth inhibition ([1]; at 50.0 µM) | growth inhibition [2, 7] | growth inhibition [2, 8] | growth inhibition ([2]; at 50.0 µM) | growth inhibition [3, 7] | growth inhibition [3, 8] | growth inhibition ([3]; at 50.0 µM) | growth inhibition [4, 7] | growth inhibition [4, 8] | growth inhibition ([4]; at 50.0 µM) | growth inhibition [5, 7] | growth inhibition [5, 8] | growth inhibition ([5]; at 50.0 µM) | growth inhibition [6, 7] | growth inhibition [6, 8] | growth inhibition ([6]; at 50.0 µM) |
| --- | --- | --- | --- | --- | --- | --- | --- | --- | --- | --- | --- | --- | --- | --- | --- | --- | --- | --- |
| CC1(O)CC([CH2][Hg][I])OC([CH2][Hg][I])C1 (stereo not given) | 99% (active) | 99% (active) | 96.3% (active) | 99% (active) | 99% (active) | 98.3% (active) | 100% (active) | 99% (active) | 96% (active) | 99% (active) | 98% (active) | 98% (active) | 99% (active) | 98% (active) | 98.6% (active) | 99% (active) | 99% (active) | 91.6% (active) |
| CCc1cc2c(cc1-c1csc(C/C(N)=N/O)n1)C(C)(C)CCC2(C)C | 55% | 88% (active) | 89.5% (active) | 38% | 92% (active) | 90.7% (active) | 52% | 93% (active) | 91.4% (active) | 39% | 96% (active) | 89.7% (active) | 48% | 93% (active) | 91% (active) | 60% | 94% (active) | 90.3% (active) |
| CC(C)(c1ccccc1)c1ccc(O)cc1 | -5% | 58% | 98% (active) | -38% | 88% (active) | 99% (active) | -7% | 46% | 99.7% (active) | -9% | 71% (active) | 98.8% (active) | -23% | 97% (active) | 99.5% (active) | -8% | 97% (active) | 99.5% (active) |
| ClCCN(CCCl)CCN1c2ccccc2Sc2ccc3ccccc3c21 | 3% | 31% | 80% (active) | 2% | 53% | 40% | 7% | 81% (active) | 95.8% (active) | -7% | 18% | 70.9% (active) | -5% | 42% | 40.6% | 12% | 78% (active) | 83.5% (active) |
| COC1(OC)C(Cl)=C(Cl)C(Cl)=C1Cl | 9% | 95% (active) | 46.4% | -2% | 84% (active) | 46.5% | -1% | 91% (active) | 75.2% (active) | 0% | 42% | -9.85% | 2% | 89% (active) | 58.8% | 4% | 76% (active) | 78.8% (active) |
